In paper PMC4552634, “A New Set of Chemical Starting Points with Plasmodium falciparum Transmission-Blocking Potential for Antimalarial Drug Discovery” (PLoS ONE, 2015):
Hit rate of the full screen: of about 13,000 compounds, about 3,200 (25%) showed an effect of 50% or more. The list shows a part of the results.

Tested on: P. falciparum stage V gametocytes
Set-up: BacTiter-Glo ATP luminescence viability of purified stage V gametocytes in 384-well plates, per cent inhibition versus DMSO
Settings: 48 h, 5 µM; inhibitor

Structure (SMILES) | % Inhibition [%]
Cc1cc(OCCCN2CCC(NS(=O)(=O)c3ccc(C(F)(F)F)cc3)CC2)c2ccccc2n1 [TCMDC-136277] | -32.21
Cc1ccc(NS(=O)(=O)c2cccs2)cc1-c1cccc(C(=O)Nc2ccc(F)cc2)c1 [TCMDC-133590] | -57.86
Cc1noc(-c2ccc(O)cc2O)c1-c1ccc2c(c1)OCCCO2 [TCMDC-124197] | 16
CCn1c(-c2nonc2N)nc2c(-c3cccc(NC(=O)Nc4cccc(OC)c4)c3)ncc(OCCCN)c21 [TCMDC-136180] | 96.94
CCCN(CCC)CCCCC(C)Nc1c2ccc(Cl)cc2nc2ccc(OC)cc12 (stereo not drawn) [TCMDC-137515] | 50.13
CN(Cc1ccc(-c2ccc(C(F)(F)F)cc2)cc1)C(=O)Cn1c(CCc2cccc(F)c2F)cc(=O)c2ccc(OCCCN3CCCCC3)cc21 [TCMDC-141377] | 112.1
Cc1cccc2nc(-c3ccc(-c4ccc(CN5CCN(c6ccncc6)CC5)cc4)s3)[nH]c12.O=C(O)C(F)(F)F [TCMDC-132912] | 36.62
COc1cccc(Nc2nc(Nc3cccc(C#N)c3)cc(-c3ccncc3)n2)c1 [TCMDC-133447] | 6.387
COc1ccc2nc(-c3ccccc3)cc(NN=Cc3ccc([N+](=O)[O-])o3)c2c1 [TCMDC-142040] | -17.37
O=C(/C=C/c1ccc(Cl)c(Cl)c1)NCCCCCN1CCN(C(=O)Nc2cccc(F)c2)CC1 [TCMDC-135731] | 4.224
COc1cc(N)cc2sc(N)nc12 [TCMDC-124235] | -47.26
CC(CN(C)C)C(=O)Nc1ccc(-c2ccc(-c3nc4ccc(C(F)(F)F)cc4[nH]3)cc2)cc1 (stereo not drawn) [TCMDC-137113] | -54.47
CN(C)CCC(O)(c1ccc(Br)cc1)c1cccnc1 (stereo not drawn) [TCMDC-131412] | -6.865
Cc1ccc(NC(=O)NC2CCN(CCC(NC(=O)Cc3ccccc3)c3ccc(Cl)c(Cl)c3)CC2)cc1 (stereo not drawn) [TCMDC-141708] | -50.52
Cc1ccc(CNc2ccc3ncc(-c4cccc(C(=O)NCCN(C)C)c4)n3n2)c(C)c1 [TCMDC-136684] | 104.7
CCC(C)c1ccc(Nc2nc(C)cc(N(CC)CCCN3CCCCC3)n2)cc1 (stereo not drawn) [TCMDC-132456] | -18.05
CC(CN(C)C)C(=O)Nc1ccc(-c2ccc(-c3nc4ccccc4[nH]3)cc2)cc1 (stereo not drawn) [TCMDC-137108] | 88.79
CCN(CC)CCN(Cc1ccc(-c2ccc(C(F)(F)F)cc2)cc1)C(=O)Cn1c(CCc2c(F)cc(F)cc2F)nc(=O)c2ccccc21 [TCMDC-140967] | 61.03
O=c1cc(NC[C@H]2CCC[C@@H]2NCc2cc(Br)cc(Br)c2)[nH]c2ccccc12 [TCMDC-139655] | -0.8474
N#Cc1cccc(/C=C/C(=O)NC2CCC(CCN3CCc4ccc(-c5cnccn5)cc4CC3)CC2)c1 (stereo not drawn) [TCMDC-140238] | -55.93
COc1ccc(C(=O)C2CCN(CCCCNC(=O)c3ccc(NC(=O)c4ccc(Cl)cc4)cc3)CC2)c(OC)c1 [TCMDC-138625] | -32.94
Cc1c(S(=O)(=O)Nc2ccc3nccc(N4CC(C)NC(C)C4)c3c2)sc2ccc(Cl)cc12 (stereo not drawn) [TCMDC-139464] | 2.238
COc1cccc(C2CCN(CCN3CCC(CNC(=O)c4ccc(-c5ccc(C(F)(F)F)cc5)cc4)CC3)CC2)c1 [TCMDC-138830] | 71.94
CC(C)(CNC(=O)C1CCN(CCOc2ccc(Cl)cc2)CC1)c1nc(-c2ccc(Cl)c(O)c2)c(-c2ccncc2)[nH]1 [TCMDC-141124] | -30.29
CC1CCC(NCc2ccc3c(CNC4CCC(C)CC4)c(O)ccc3c2O)CC1 (stereo not drawn) [TCMDC-137587] | -63.23
OC(CNC1CCCCC1)Cn1c2ccc(I)cc2c2cc(I)ccc21 (stereo not drawn) [TCMDC-124074] | 101.6

Structure (SMILES) | % Inhibition [%]
COc1ccc(-c2ccc(NC(=O)c3cccc(Cl)c3)cc2)cc1CN(C)CCN(C)C [TCMDC-133335] | 14.93
Cc1cccc(CN2CCN(c3ncc(C(=O)NC4CC4)cc3Cl)CC2)c1 [TCMDC-134604] | 4.534
CC(C)(C)c1cc(C(=O)N2CCN(c3nccnc3C#N)CC2)n(Cc2ccccc2)n1 [TCMDC-134141] | -3.89
Cc1cccc(-c2ccc3c(c2)CC(NCc2cccc(-n4ccnc4)c2)C3)c1 (stereo not drawn) [TCMDC-134831] | 2.381
CC(=NNC(N)=O)C1=C(O)C(c2ccccc2)N(C2CCCCC2)C1=O (stereo not drawn) [TCMDC-131672] | -9.176
CCCC(=O)Nc1ccc(OCCN(Cc2ccccc2OC(F)(F)F)c2ccc(C(F)(F)F)c(C#N)c2)cc1 [TCMDC-132791] | 22.95
CN(CCCNCc1ccc2ccccc2c1)CCCNCc1ccc2ccccc2c1 [TCMDC-137908] | 106.3
Cc1cccc2nc(-c3ccc(-c4cccc(NC(=O)CCc5c[nH]cn5)c4)s3)[nH]c12 [TCMDC-132161] | 5.175
CCc1c(C)nc(-n2nc(C)cc2NC(=O)c2cccc3ccccc23)[nH]c1=O [TCMDC-124936] | 19.12
O=C(c1ccc(Cl)cc1)C1CCCN(C2CCN(CCc3ccccc3)CC2)C1 (stereo not drawn) [TCMDC-124655] | -36.02
Cc1ccnc(NC(c2cccc(OCc3ccccc3)c2)c2ccc3cccnc3c2O)c1 (stereo not drawn) [TCMDC-125558] | 93.78
Cc1cc(C)cc(-n2c(C)cc(/C=C3\SC(=Nc4ccc(Cl)cc4)NC3=O)c2C)c1 [TCMDC-124103] | 64.96
COc1ccc(CNCc2ccsc2)cc1-c1ccc(OC)c(S(=O)(=O)NCCN2CCCC2)c1 [TCMDC-132296] | 104.6
CC(C)C[C@@H](/C=N/N1CCOC1=O)NC(=O)[C@H](CC(C)C)NC(=O)c1ccc(OCCN2CCOCC2)cc1 [TCMDC-136170] | -12.99
Cc1cc(N[C@@H](Cc2ccccc2)C(=O)Nc2ccccc2)nc(NCCc2ccccc2)n1 [TCMDC-134777] | 63.66
O=C(Nc1ccc2nc3n(c(=O)c2c1)CCCCC3)C(=O)N1CCC(Cc2ccccc2)CC1 [TCMDC-125294] | -23.73
c1cc(Nc2nccc(-c3cnn4ncccc34)n2)cc(-c2cnco2)c1 [TCMDC-138684] | -9.488
Fc1ccc2nc(-c3cccc(-c4cccc(CN5CCN(c6cnccn6)CC5)c4)c3)[nH]c2c1 [TCMDC-132676] | -22.96
O=C(Nc1cccc(-c2cccc(CN3CCCC3)c2)c1)c1cccc(Cl)c1 [TCMDC-132659] | 85.38
COc1cc(-c2nc(-c3ccc4c(c3)CCC4=NO)c(-c3ccncc3)[nH]2)ccc1OCCN1CCCCC1 [TCMDC-141257] | 22.85
COc1cc(F)c2ncc(Cl)c(C(O)CN3CCC(NC(=O)c4ccc5c(c4)NC(=O)CS5)CC3)c2c1 (stereo not drawn) [TCMDC-135908] | -70.28
NCCCNc1nc(Nc2cccc(C(N)=O)c2)c2c(=O)[nH]ccc2n1 [TCMDC-135053] | 0.6256
Cc1cc2ccc(/C=C/C(=O)NC3CCC(CCN4CCc5ccc(C#N)cc5CC4)CC3)cc2[nH]1 (stereo not drawn) [TCMDC-139668] | -29.35
CS(=O)(=O)Nc1ccc2c(C3CCN(CCC4CCN(C(=O)/C=C/c5ccc(Cl)c(Cl)c5)CC4)CC3)c[nH]c2c1 [TCMDC-139956] | 32.42
O=C(/C=C/c1ccc(Cl)c(Cl)c1)NC1CCC(CN2CCC(Cc3cc4ccccc4[nH]3)CC2)CC1 (stereo not drawn) [TCMDC-140232] | -17.26
